Test results from ChEMBL document CHEMBL1961873, “Compounds: GSK PKIS; Assays: Nanosyn kinase panel” (2012).

What was measured:
[1] = target: Sphingosine kinase 1 (Homo sapiens) (UniProt Q9NYA1); settings: at 1 µM;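 note: mean SPHK1 inhibition value reported from the GSK PKIS kinase panel screen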
[2] = target: T1, Sphingosine kinase 2 (Homo sapiens) (UniProt Q9NRA0); settings: at 0.1 µM
T1 sequence (whole entry): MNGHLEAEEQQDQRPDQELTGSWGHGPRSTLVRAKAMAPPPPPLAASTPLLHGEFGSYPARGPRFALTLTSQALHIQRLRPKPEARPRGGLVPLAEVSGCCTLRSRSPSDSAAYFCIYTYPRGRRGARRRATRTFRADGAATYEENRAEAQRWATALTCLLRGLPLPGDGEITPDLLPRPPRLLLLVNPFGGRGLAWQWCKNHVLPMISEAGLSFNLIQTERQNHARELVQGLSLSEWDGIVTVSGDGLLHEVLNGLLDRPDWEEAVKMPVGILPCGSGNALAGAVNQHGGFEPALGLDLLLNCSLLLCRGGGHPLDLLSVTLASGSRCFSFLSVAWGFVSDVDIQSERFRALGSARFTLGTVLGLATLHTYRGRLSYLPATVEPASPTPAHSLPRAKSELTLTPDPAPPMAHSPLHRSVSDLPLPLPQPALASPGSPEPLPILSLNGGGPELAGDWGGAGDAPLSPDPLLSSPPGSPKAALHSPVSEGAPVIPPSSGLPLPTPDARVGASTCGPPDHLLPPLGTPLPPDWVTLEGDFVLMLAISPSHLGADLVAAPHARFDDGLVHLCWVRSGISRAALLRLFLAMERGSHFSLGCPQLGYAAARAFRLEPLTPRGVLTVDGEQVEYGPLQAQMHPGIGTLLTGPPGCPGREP

[3] = target: T1, Sphingosine kinase 2 (Homo sapiens); settings: at 1 µM
[4] = target: Casein kinase II subunit alpha (Homo sapiens) (UniProt P68400); settings: at 0.1 µM
[5] = target: Casein kinase II subunit alpha (Homo sapiens) (UniProt P68400); settings: at 1 µM
[6] = target: T2, Inhibitor of nuclear factor kappa-B kinase subunit alpha (Homo sapiens) (UniProt O15111); settings: at 0.1 µM
T2 sequence (whole entry): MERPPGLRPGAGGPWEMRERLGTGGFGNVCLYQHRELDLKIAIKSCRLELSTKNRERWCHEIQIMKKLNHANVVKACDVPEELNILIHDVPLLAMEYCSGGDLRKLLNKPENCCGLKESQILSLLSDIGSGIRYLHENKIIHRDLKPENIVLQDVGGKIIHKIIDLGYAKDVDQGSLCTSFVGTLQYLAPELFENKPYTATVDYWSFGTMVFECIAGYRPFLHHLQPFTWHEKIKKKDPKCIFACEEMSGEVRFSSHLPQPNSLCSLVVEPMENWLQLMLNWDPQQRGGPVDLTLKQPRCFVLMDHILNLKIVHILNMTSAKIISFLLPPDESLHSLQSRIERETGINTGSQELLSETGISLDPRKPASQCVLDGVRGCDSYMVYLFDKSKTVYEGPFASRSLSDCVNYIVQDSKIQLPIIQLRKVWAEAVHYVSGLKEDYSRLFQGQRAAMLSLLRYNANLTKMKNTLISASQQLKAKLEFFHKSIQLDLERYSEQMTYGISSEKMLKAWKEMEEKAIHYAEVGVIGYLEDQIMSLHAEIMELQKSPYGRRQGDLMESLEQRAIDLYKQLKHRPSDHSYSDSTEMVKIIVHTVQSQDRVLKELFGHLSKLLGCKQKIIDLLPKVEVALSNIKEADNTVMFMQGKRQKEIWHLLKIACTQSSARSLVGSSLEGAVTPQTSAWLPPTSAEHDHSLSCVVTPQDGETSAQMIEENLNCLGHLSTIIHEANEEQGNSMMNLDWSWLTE

[7] = target: T2, Inhibitor of nuclear factor kappa-B kinase subunit alpha (Homo sapiens); settings: at 1 µM
[8] = target: T3, Inhibitor of nuclear factor kappa-B kinase subunit beta (Homo sapiens) (UniProt O14920); settings: at 0.1 µM
T3 sequence (whole entry): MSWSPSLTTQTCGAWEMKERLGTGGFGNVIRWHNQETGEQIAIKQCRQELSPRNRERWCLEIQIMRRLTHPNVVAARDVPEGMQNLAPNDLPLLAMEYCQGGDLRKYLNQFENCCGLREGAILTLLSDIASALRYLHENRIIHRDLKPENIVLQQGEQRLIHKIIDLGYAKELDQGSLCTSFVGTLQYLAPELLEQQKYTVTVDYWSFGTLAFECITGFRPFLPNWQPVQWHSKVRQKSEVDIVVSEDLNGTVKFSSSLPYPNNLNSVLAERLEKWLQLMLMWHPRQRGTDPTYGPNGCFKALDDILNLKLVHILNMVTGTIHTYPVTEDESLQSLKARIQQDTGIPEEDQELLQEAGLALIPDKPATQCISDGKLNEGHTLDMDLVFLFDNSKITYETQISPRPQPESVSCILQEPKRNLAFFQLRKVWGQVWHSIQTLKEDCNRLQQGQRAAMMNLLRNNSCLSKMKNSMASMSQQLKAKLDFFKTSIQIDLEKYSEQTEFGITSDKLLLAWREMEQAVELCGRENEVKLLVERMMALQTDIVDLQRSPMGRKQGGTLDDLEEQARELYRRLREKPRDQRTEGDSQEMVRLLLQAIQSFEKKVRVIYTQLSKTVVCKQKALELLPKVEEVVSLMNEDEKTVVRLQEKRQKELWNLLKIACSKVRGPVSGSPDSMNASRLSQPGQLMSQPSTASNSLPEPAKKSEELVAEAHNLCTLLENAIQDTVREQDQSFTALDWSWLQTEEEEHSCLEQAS

[9] = target: T3, Inhibitor of nuclear factor kappa-B kinase subunit beta (Homo sapiens); settings: at 1 µM
[10] = target: T4, Inhibitor of nuclear factor kappa-B kinase subunit epsilon (Homo sapiens) (UniProt Q14164); settings: at 0.1 µM
T4 sequence (whole entry): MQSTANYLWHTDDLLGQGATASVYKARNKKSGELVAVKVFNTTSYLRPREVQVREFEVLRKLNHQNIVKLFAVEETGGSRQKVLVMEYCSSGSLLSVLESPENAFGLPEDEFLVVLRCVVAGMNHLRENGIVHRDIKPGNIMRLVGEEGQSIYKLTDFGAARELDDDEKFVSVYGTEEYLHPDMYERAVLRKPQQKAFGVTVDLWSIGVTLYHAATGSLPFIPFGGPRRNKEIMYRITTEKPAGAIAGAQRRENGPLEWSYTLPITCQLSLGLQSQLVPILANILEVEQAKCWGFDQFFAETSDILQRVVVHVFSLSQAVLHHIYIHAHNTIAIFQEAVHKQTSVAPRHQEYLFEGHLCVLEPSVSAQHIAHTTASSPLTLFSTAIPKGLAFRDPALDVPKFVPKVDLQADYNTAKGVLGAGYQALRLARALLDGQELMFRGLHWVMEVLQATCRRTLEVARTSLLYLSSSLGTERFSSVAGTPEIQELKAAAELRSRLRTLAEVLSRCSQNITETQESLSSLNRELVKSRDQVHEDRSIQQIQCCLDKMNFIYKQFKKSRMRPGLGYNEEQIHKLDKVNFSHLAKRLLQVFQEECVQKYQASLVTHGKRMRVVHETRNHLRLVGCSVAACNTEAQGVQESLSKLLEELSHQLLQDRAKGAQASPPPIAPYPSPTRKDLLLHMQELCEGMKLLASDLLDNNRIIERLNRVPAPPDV

[11] = target: T4, Inhibitor of nuclear factor kappa-B kinase subunit epsilon (Homo sapiens); settings: at 1 µM
[12] = target: T5, Serine/threonine-protein kinase Nek1 (Homo sapiens) (UniProt Q96PY6); settings: at 0.1 µM
T5 sequence (whole entry): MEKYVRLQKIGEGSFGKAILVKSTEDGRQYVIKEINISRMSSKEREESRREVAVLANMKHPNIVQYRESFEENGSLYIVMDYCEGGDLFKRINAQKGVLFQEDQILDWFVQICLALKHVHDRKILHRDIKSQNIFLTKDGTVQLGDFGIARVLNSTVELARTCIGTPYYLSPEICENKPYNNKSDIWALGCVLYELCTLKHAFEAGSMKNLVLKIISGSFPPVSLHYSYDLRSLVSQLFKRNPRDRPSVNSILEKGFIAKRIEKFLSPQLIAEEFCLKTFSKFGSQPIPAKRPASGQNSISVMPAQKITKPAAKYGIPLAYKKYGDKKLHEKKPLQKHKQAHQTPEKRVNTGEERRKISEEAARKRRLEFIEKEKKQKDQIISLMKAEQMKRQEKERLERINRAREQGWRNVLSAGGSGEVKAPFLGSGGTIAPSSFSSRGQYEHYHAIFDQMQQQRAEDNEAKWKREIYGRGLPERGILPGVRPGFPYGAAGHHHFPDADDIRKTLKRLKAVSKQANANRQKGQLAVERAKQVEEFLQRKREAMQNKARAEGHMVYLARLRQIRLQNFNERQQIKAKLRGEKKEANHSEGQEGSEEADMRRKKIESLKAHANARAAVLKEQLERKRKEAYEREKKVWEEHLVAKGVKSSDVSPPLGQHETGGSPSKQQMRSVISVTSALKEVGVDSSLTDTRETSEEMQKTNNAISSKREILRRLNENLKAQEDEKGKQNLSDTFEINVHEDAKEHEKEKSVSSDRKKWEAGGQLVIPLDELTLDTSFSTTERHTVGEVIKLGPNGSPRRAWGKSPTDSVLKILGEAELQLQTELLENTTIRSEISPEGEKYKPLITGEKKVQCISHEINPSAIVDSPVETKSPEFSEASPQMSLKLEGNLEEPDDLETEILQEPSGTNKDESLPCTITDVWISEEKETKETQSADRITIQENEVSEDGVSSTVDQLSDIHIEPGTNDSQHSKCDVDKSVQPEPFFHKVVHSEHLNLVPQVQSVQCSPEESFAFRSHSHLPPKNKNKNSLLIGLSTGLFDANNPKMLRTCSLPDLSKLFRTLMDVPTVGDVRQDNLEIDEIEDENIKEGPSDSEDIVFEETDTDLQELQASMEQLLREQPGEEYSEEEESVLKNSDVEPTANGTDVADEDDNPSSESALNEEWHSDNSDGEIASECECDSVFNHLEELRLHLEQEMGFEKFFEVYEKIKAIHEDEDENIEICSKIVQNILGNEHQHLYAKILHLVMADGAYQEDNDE

[13] = target: T5, Serine/threonine-protein kinase Nek1 (Homo sapiens); settings: at 1 µM
[14] = target: T6, Serine/threonine-protein kinase Nek2 (Homo sapiens) (UniProt P51955); settings: at 0.1 µM
T6 sequence (whole entry): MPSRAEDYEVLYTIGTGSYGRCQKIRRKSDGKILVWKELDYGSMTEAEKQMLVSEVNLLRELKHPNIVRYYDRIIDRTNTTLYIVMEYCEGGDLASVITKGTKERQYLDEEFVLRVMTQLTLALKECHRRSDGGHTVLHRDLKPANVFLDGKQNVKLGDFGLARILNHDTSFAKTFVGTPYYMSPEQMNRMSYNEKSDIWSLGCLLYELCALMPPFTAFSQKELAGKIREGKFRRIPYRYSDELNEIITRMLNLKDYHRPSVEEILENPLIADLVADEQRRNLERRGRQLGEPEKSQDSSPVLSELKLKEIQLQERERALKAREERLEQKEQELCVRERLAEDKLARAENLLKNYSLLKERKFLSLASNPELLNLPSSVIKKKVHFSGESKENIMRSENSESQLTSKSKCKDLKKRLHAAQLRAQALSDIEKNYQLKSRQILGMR

[15] = target: T6, Serine/threonine-protein kinase Nek2 (Homo sapiens); settings: at 1 µM
[16] = target: Serine/threonine-protein kinase Nek6 (Homo sapiens) (UniProt Q9HC98); settings: at 0.1 µM
[17] = target: Serine/threonine-protein kinase Nek6 (Homo sapiens) (UniProt Q9HC98); settings: at 1 µM
[18] = target: Serine/threonine-protein kinase Nek7 (Homo sapiens) (UniProt Q8TDX7); settings: at 0.1 µM
[19] = target: Serine/threonine-protein kinase Nek7 (Homo sapiens) (UniProt Q8TDX7); settings: at 1 µM
[20] = target: T7, Serine/threonine-protein kinase Nek9 (Homo sapiens) (UniProt Q8TD19); settings: at 0.1 µM;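 note: reported value is the mean percent inhibition of NEK9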
T7 sequence (whole entry): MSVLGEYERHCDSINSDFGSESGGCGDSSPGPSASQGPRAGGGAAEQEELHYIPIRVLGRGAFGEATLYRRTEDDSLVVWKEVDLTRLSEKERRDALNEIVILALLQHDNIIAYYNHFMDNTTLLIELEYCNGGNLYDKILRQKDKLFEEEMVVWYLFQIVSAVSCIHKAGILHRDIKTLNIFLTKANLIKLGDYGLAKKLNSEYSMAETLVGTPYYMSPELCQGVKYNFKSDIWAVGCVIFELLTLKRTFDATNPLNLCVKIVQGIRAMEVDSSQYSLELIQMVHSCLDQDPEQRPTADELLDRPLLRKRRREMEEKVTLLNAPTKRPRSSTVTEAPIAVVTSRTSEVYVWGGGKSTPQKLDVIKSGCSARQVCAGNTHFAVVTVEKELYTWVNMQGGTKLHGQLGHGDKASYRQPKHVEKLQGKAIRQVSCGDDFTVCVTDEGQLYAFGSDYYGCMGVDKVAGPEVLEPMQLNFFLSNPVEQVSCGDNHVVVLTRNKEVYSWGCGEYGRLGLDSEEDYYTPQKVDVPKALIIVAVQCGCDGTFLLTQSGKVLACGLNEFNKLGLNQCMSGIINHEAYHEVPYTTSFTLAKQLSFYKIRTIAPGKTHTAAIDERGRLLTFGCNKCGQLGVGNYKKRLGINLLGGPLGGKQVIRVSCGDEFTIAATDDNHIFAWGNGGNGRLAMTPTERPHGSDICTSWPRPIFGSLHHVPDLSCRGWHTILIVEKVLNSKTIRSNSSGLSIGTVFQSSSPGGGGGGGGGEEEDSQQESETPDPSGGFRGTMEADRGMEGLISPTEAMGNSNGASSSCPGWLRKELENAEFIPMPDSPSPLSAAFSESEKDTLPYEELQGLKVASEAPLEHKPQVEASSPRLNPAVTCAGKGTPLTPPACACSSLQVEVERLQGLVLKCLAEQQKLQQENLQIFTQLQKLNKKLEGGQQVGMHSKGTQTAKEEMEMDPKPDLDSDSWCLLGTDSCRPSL

Serine/threonine-protein kinase Nek7 (Homo sapiens), sequence (Q8TDX7 whole entry, looked up): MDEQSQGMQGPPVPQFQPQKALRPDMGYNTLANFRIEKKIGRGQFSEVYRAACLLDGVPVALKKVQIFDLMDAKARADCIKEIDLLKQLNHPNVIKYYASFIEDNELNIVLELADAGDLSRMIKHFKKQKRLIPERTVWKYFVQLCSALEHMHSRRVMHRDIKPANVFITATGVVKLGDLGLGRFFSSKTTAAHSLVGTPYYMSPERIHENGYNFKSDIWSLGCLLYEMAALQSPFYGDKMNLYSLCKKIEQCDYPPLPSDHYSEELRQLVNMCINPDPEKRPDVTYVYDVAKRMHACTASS
Serine/threonine-protein kinase Nek6 (Homo sapiens), sequence (Q9HC98 whole entry): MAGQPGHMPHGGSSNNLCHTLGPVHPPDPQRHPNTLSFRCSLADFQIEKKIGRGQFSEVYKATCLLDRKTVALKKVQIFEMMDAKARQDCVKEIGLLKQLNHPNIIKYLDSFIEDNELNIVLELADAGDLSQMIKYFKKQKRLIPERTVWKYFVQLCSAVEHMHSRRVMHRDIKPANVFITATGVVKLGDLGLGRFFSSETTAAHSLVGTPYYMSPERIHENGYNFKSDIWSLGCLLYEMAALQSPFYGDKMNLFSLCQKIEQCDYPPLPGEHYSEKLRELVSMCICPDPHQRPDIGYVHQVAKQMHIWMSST
Casein kinase II subunit alpha (Homo sapiens), sequence (P68400 whole entry, looked up): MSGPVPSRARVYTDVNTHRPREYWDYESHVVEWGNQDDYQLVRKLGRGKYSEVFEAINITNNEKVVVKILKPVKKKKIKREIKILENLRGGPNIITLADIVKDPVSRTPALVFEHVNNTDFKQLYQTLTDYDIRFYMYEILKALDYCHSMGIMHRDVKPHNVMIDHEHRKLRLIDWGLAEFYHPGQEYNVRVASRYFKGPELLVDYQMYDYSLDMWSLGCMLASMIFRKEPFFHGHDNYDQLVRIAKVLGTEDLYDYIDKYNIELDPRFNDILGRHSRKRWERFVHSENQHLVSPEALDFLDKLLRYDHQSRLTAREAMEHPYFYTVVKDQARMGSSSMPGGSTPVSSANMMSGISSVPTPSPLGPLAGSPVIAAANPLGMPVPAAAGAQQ
Sphingosine kinase 1 (Homo sapiens), sequence (Q9NYA1 whole entry): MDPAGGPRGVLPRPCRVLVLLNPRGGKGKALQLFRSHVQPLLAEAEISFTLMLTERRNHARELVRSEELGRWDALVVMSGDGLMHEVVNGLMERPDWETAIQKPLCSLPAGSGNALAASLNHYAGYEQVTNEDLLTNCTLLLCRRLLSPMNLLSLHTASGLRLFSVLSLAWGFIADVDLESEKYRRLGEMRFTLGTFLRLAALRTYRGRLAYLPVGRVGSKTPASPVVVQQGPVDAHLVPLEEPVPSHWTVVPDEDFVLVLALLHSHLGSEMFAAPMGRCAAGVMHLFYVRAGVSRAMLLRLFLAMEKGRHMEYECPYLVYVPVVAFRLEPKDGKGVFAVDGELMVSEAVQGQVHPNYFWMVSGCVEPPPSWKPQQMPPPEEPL

SMILES	inhibition [1] [%]	inhibition [2] [%]	inhibition [3] [%]	inhibition [4] [%]	inhibition [5] [%]	inhibition [6] [%]	inhibition [7] [%]	inhibition [8] [%]	inhibition [9] [%]	inhibition [10] [%]	inhibition [11] [%]	inhibition [12] [%]	inhibition [13] [%]	inhibition [14] [%]	inhibition [15] [%]	inhibition [16] [%]	inhibition [17] [%]	inhibition [18] [%]	inhibition [19] [%]	inhibition [20] [%]
Cc1nnc(-c2ccc(C)c(-c3ccc(C(=O)Nc4cccc(C#N)c4)cc3)c2)o1	0	0	1.55	1.51	6.5	7.7	4	3.09	8.71	3.28	6.02	1.56	4.44	3.25	2.64	1.65	0.35	3.44	3.07	5.36
CS(=O)(=O)CCNCc1ccc(-c2ccc3ncnc(Nc4ccc(OCc5ccccc5)c(Cl)c4)c3c2)o1	2.51	1.2	-1.85	-1.12	1.71	-2.26	2.45	-1.73	0.03	0.17	-0.15	1.25	2.81	1.61	0.43	3.37	-1.04	0.02	2.5	-1.85
